108 sequences from PubChem BioAssay AID1508600 (Functional Genomics Laboratory (NCATS/FGL), 2020) can be followed below.

Among all 53,000 sequences or so, about 3,700 (7%) were called active. Shown is part of a subset that was picked to be rich in actives. Unmarked numbers belong to inactive results.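 Rule for the calls: active = gene knockdowns whose robust z-score for IL-1 alpha signal is at least 2 or at most -2, so actives lie on both sides; inactive = the rest.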

This test can be described thus: Components of the Cytosolic LPS Sensing Pathway: Gene Identification via Genome-wide siRNA Screen.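 Note: robust z of the log signal after scaling to non-targeting control siRNA wells of the plate.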 To be noted: RAW264.7 macrophages, IL-1a HTRF, actives lie on both sides, screened at 100 nM (by protocol), cells primed 5 h with Pam3CSK4 first. An outline of the steps: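 RAW264.7; siRNA 100 nM final, RNAiMAX, 48h 37 degrees C; Pam3CSK4 5 h; LipidA + TransIT-TKO 24 h; IL-1a HTRF; CellTiter-Glo viability; robust z vs negative-control median.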
In the case of GCAAAUGUAUUAUGUCCUUTT against Gm5478, the z-score was 0.0907. For GGAGAACCCAUUAAAGAAATT against Amd1 the value was 0.408; for GGAUGAGAGGUAAAGUAACTT against Nptxr, 0.802; for GGAGCAUGUCUUUAAGAAGTT against Stac, -1.15. Turning to GGAACUUUAUGUCUCCUACTT against Lrrc56, the z-score was -0.988. In the case of GGUGUGGAAGUCAGUUUAATT against Serpinb3a it was 2.53 (active). For GCACAUACAGAGCUCGUCUTT against Zkscan6 the value was -0.471. In the case of UUCUUGACAGCUGGAAGAGTT against Irgc1 it was 0.12; in that of GGAUUAGCCUGGUCCUUUUTT against Dusp14, 0.989; in that of GCCUUCUUAAGCUCUGAGCTT against Dhrs13, -2.97 (active). Regarding GCACAGUGUAACUUAGGGCTT against Cenpb, the z-score was -0.525. For GCCUUGUGACAGCAUUAGUTT against Slc6a13 the value was -0.0361. For GGUACCAUUCGUUCAAACCTT against 3830406C13Rik the value was 0.416; for GGUACUAGAUGACAAAAACTT against Cfap20, 0.436. In the case of GGAAUUGGUCUAUAUGCGUTT against Il2ra it was -1.02; in that of CCGUGUAAGGUGUGGAGUGTT against Mcat, -2.27 (active); in that of GCGGCUACUCAUAUAAGUCTT against Trappc8, -0.5.

Turning to GGUGUCGAGAAGCCUCAAATT against Arhgap24, the z-score was -0.617. In the case of GCGCAUAUUUUAUCAACUCTT against Plcb3 it was 0.38; in that of GGAAUGUAAGAACCCUUGCTT against Adam19, 1.77; in that of GGGCUAUGUAUUGUAAAUGTT against Nxf1, -2.79 (active).

Consider GGAUACAAAGAGAGUUGUCTT against Eif3c, for which the z-score is 1.23. In the case of GCUAUCUCUGCUAAUAAAGTT against Col6a1, the z-score was -0.203. In the case of CGACAAUACUCUCUUCAAGTT against Fst it was 0.691; in that of GCCUGUAUAGAUGCUAUUCTT against Setd1a, -0.894; in that of CGAUUUCCCAAGUUAUUACTT against Nxf1, -2.26 (active). For UUAGCCACUCAUUGUUCCATT against Olfr1303 the value was -0.133; for GGUCUCUGUACUUUGACUGTT against Cldn19, -1.2. For GGCCAGAUAUUAUAAGAAATT against Gtdc1 the value was 0.332. As to CCUUGCCAUAAGUGAUUUATT against Npffr2, the z-score is 0.876. For GUCUUUGUUCAGGAGGUGATT against Ahnak the value was 0.0593. Take GGACUGUUUUGUCUUGAAGTT against Gm5124: the z-score is -1.04. For GGACUGGUGGACAUAUGAATT against Os9 the value was 2.81 (active); for GCAUCUAACUACUUGGGCCTT against Hhip, 1.18. In the case of CCACCGGAAUGACAUAAUGTT against Klk11 it was -0.578; in that of GGUACCAUCACGUUGUGUATT against M6pr, -0.76; in that of GGAGAAGCAUGGCUAUAACTT against Rcor2, -0.393.

For CCAGCUUCAUGCGUUUAAATT against Stx16, the z-score was 1.4. On to GGUACCAGACCUCAUAGUUTT against Cep95, for which the z-score is 2.16 (active). For GGAAGAGUGUCUAAAUGUATT against Cbwd1 the value was 0.849. In the case of GCAUCCUGAGUCCGUAUCCTT against Rbm11 it was 1.37. In the case of CCGUAGUAUCCACUGAUUGTT against Olfr1322 it was -0.34. In the case of GCCAUGAUGCAUUAUGUAUTT against Haglr, the z-score was -0.331.

On to GGAGUUUGUAGCUGACAUCTT against Dcaf15, for which the z-score was -1.02. In the case of GGUUUUUAGCCUGAGUGAGTT against Olfr688 it was -1.8; in that of GGUCUUUAGCAAAUUGUUCTT against Lrrc6, 2.02 (active).

CCACUUUUGUAAUGGAAGCTT against Mfsd6l: the z-score was 1.89. For GGCUGAGGAGAUAACCAUATT against Nemp2 the value was -0.701; for GGAUACAUUAAUUGUUUGGTT against Ppp4r3b, 2.55 (active).

As to GGAAGGUGUUCGUAGAGAATT against Mad2l1, the z-score is 0.0941. Take GGCCUUCGUCAUCUUCAAGTT against Snrpa: the z-score is 1.05. In the case of GGAAGAGGAAGAAAAAAAGTT against Iqcf4 it was -0.411; in that of GGAGAAAUUCCCUUGCCACTT against Kbtbd12, -0.0157; in that of GCUAUUUUUAUAAGGGCCATT against Sh2b2, 2.94 (active). For GGACUAAAUAGGUUUACCATT against Alx1 the value was 1.26. In the case of GCUCUAUAUCCAGGAAACUTT against Krtap6-2 it was 0.0521; in that of GGCUGGCUUUGAACUCAAUTT against Zfp36, -1.28. As to CCUUGAGAAAGCUCCAGUUTT against Cldn9, the z-score was 0.0773. In the case of GCUAAGGACACAAAAUCCATT against Slc38a10 it was 0.129; in that of CCAUCCCAUUUAAUGGAUGTT against Olfr1257, 1.09. In the case of GGGACCUCCAUCGUAUUUGTT against Slc29a4 it was 0.71.

Consider GGGCCAAUAAAGAGGACAGTT against Aanat, for which the z-score was 2.38 (active). GGGUAUAUUUCCUUCCAGCTT against Dock4: the z-score is -0.105. On to GCUCGGCUUUAGAGACCUATT against Cox19, for which the z-score was 0.379.

For the sequence GGUGGAUGUCUUCUUCAACTT against Gata2, the z-score was 0.697. In the case of GGCUAUGUAGAUGGUUUUGTT against B830017H08Rik it was 2.65 (active). In the case of CGCAGUUCAUCGCAUGAUUTT against Arhgef12 it was 0.611. In the case of GGGAAAUGACCUUCAUUGGTT against Rbl2 it was 1.05; in that of GGUGAUGCUAAAUUCUGAUTT against Mpc2, -1.92; in that of GGAACACUGGAAAAAUGUUTT against Ldhc, 0.176. For GGCAGUCAAUAGUGGCCUGTT against Bcor, the z-score was 1.12.

For GGCAAGCUGUAAAAGAUGCTT against Noc3l, the z-score was 3.32 (active). For GGAAAGUCUACAUGUAUUATT against Enpp6 the value was -0.886. For GGGAGCUAAGAAGAUUCAUTT against Mul1 the value was 0.89.

Consider CCCUACCCAGUUUCAGUUGTT against Phf12, for which the z-score is 0.206. For GGUUUUGUUAUGGUAAGUCTT against Vdr the value was -0.573; for GGAGCUAACUGUCAAUGGATT against Usp17la, 2.8 (active).

Turning to GGCAACUGUGUUCUCACGATT against Ddx58, the z-score was -1.22.

Turning to GCACGUAGUAAGAUGUUACTT against Cnot9, the z-score was -0.969.

For the sequence GGAGCAGAACAUUAUCUUCTT against Tnn, the z-score was 0.603. For GGGACCUUGAUCAAAACCUTT against Gp5 the value was -0.215. In the case of GGGUCCAAUAAACAUGUCUTT against B3galt4 it was 0.234.

In the case of GGAAGAAGAGGAGGAGAUGTT against Zbtb7b, the z-score was 3.17 (active).

In the case of CGGACUCACAGAGCUAAGATT against Tnp2, the z-score is 1.56.

On to UAACAGACCAGUAAAGGCCTT against Klra21, for which the z-score is 0.322. In the case of CCAGACUCCUCUUAGAAGGTT against Ankrd34c, the z-score was 0.73. Regarding CGGGCUAUCUGGAACUAUATT against Sesn1, the z-score was -0.466. In the case of GCAAGAAACGGGAACUAUUTT against Mettl7b it was 1.25; in that of GCUAUUCAAUCUGAGGAAATT against Olfr1278, 0.246.

With GGUAUUGGAUCAUUUACAATT against Nae1, the z-score was -0.0968. Consider GGAGUUUUGGGUGAUGAUATT against Olfr974, for which the z-score is -2.41 (active). In the case of GGACAAGCUAAGCAUUGAGTT against Atp6ap1 it was -1.45; in that of GGGAAACUUGAACUUUGAUTT against Rsph1, -1.54. In the case of CGAAGUGGUCAAGUUCUCUTT against Fbxo17 it was -2.09 (active). In the case of CCACUAAGUCCCAUGCUAGTT against Glycam1 it was 0.188. In the case of GGCACUCAGGAACUUCCUGTT against Eci3, the z-score is -2.05 (active). For GGGAAGUGGAAACAGUUCUTT against Icam2 the value was 0.461. In the case of GGGAUGAAGUCCUGGAUAATT against Atp6v1g1 it was -0.953.

GCCUAAGGAUCCUGGGUUATT against Orai3: the z-score was 1.43. For GGGACUUCCUUAUUGGAACTT against A830019P07Rik the value was 1.23; for CCUCGUUACAUCCUCCCUGTT against Pold1, -0.142. In the case of “GGAUUCAGCAAAUGCUUCCTT against Rcor3” it was 2.31 (active); in that of GGAUAGAUUUUAGGUAUUGTT against Htr5b, -0.475; in that of GGUUUUUGAGUGGGAGACCTT against Khdc3, -0.578. In the case of GCUGGAUUUGGACUCUUAGTT against Vmn1r16 it was 1.1.

Take GGAACUUACAUGAAUUCCATT against Slco1a4: the z-score was -0.229. With GGCAGAUAAAGAUGGAGCATT against Ndp, the z-score was 3.69 (active). Regarding GGAAAUAAAGUCCAUAGAATT against B3gnt3, the z-score was 0.00261.
